Reference: PubChem BioAssay (NCATS)
Records with an inconclusive call do not appear. Activity calls are given as the source filed them. Unless noted, calls follow the shape of the dose curve; as a rule, active = well fitted curve in the direction sought with a large enough effect; inconclusive = small, poorly fitted or top-dose-only effect, or another doubt; inactive = no such curve, though single readings can be large; an effect the other way counts as inactive or inconclusive.

What was measured:
[1] = Primary qHTS for inhibitors of nuclear receptor binding SET domain protein 2 (NSD2) in an isogenic RCH-ACV NSD2 p.E1099K mutant (9B) (AID 1645876); also: nearly all actives have a fitted effect of over 70% in size
[2] = Primary qHTS for inhibitors of nuclear receptor binding SET domain protein 2 (NSD2) in an RCH-ACV wild type WT cells (2C) (AID 1645877); also: nearly all actives have a fitted effect of over 70% in size
[3] = molecular target: Glutathione peroxidase 1 (Homo sapiens) (UniProt P07203); assay: Primary qHTS Assay for Inhibitors of Recombinant Selenoprotein Glutathione Peroxidase 1 (GPX1) (AID 1845191); also: nearly all actives have a fitted effect of over 65% in size
Chain of Glutathione peroxidase 1 (Homo sapiens) (P07203 whole entry, looked up): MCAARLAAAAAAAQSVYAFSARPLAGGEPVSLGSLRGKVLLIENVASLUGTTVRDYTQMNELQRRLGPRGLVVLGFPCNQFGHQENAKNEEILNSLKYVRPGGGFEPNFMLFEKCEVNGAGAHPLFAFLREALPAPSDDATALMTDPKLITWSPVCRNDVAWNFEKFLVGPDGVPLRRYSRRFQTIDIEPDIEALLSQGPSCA
Summary of the method: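 10 nM GPX1 + cpd, 30 min RT; start w/ 1 mM GSH, 0.5 mM cumene hydroperoxide, 0.5 mM NADPH, 100 nM GR, 0.01% BSA; buffer 50 mM Tris-HCl pH 7.5, 2 mM EDTA, 150 mM NaCl; Fl 340/450, 0 & 15 min.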

[4] = molecular target: Phospholipid hydroperoxide glutathione peroxidase GPX4 (Homo sapiens) (UniProt P36969); assay: Primary qHTS Assay for Inhibitors of Recombinant Selenoprotein Glutathione Peroxidase 4 (GPX4) (AID 1845192); also: nearly all actives have a fitted effect of over 65% in size
Chain of Phospholipid hydroperoxide glutathione peroxidase GPX4 (Homo sapiens) (P36969 whole entry, looked up): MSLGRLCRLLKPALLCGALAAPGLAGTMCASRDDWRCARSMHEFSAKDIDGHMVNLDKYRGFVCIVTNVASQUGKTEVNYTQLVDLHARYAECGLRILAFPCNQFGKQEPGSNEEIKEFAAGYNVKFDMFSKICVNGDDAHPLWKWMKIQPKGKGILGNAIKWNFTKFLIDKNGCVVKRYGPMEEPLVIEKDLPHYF
Summary of the method: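 NADPH consumption, followed by fluorescence at 340/450 nm between 0 and 15 min, reports GPX4 activity via coupled glutathione reductase (100 nM). Enzyme 200 nM was pre-exposed to compound 30 min; 0.5 mM cumene hydroperoxide and 1 mM GSH served as substrates.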

[5] = qHTS drug screen for cell cycle checkpoint inhibitors in PARPi-resistant BRCA-mutant ovarian cancer cell lines. (AID 1963452; calls by dose curve); conditions: PEO1/OlaR viability, CellTiter-Glo luminescence, 96 h; for Z-AUC: stronger effect = lower value
Summary of the method: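 PEO1, PEO4 and PEO1/OlaR ovarian cancer cells, 600 per well, exposed 96 h at 37C to a dilution series. Viability read by CellTiter-Glo luminescence, normalized to DMSO and empty wells; activity summarized as Z-AUC.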

[6] = measured here: PEO1 parental Z-AUC
Potency is read from the fitted curve at half-maximal effect.

| SMILES | Potency [1] | Potency [2] | Potency [3] | Potency [4] | Z-AUC [5] | Z-AUC [5, 6] | Z-AUC ([5]; measured here: PEO4 Z-AUC) | Potency [5] |
| --- | --- | --- | --- | --- | --- | --- | --- | --- |
| CCNC(=O)Nc1ccc(-c2nc3c(c(N4CCOC[C@@H]4C)n2)CCN(C2COC2)C3)cc1 | 0.833 µM (active) | 0.742 µM (active) | inactive | inactive | 0.987 (inactive) | 1.46 | 1.27 | – |
| CO[C@H]1C[C@@H]2CC[C@@H](C)[C@@](O)(O2)C(=O)C(=O)N2CCCC[C@H]2C(=O)O[C@H]([C@H](C)C[C@@H]2CC[C@@H](OCCO)[C@H](OC)C2)CC(=O)[C@H](C)/C=C(/C)[C@@H](O)[C@@H](OC)C(=O)[C@H](C)C[C@H](C)/C=C\C=CC=C1C | 0.118 µM (active) | 0.0742 µM (active) | inactive | – | 0.703 (inactive) | 0.778 | 0.68 | – |
| N#Cc1cc2cc(CN3CCC(Nc4ncnc5sc(CC(F)(F)F)cc45)CC3)c(O)cc2n1Cc1cn[nH]c1 | 13.2 µM (active) | 11.8 µM (active) | inactive | inactive | -1.24 (inactive) | -1.35 | -1.55 | – |
| c1ccc(-c2cc(CCC3CCNCC3)c3ccccc3n2)cc1 | 16.6 µM (active) | 13.2 µM (active) | inactive | inactive | -0.417 (inactive) | 0.0933 | 0.16 | – |
| CC[C@H](C)[C@@H]([C@@H](CC(=O)N1CCC[C@H]1[C@H](OC)[C@@H](C)C(=O)N[C@@H](Cc1ccccc1)c1nccs1)OC)N(C)C(=O)[C@@H](NC(=O)[C@H](C(C)C)N(C)C)C(C)C | inactive | inactive | inactive | inactive | – | -3.14 | -2.96 | 27.5 µM (active) |
| CCCCCCCOc1ccc(CCC(N)(CO)CO)cc1C(F)(F)F | 11.8 µM (active) | 10.5 µM (active) | – | inactive | -0.8 (inactive) | -1.22 | -1.35 | – |
| CCc1cc(/C(C)=N/OCc2ccc(C3CCCCC3)c(C(F)(F)F)c2)ccc1CN1CC(C(=O)O)C1 | inactive | inactive | inactive | inactive | -0.0137 (inactive) | -0.327 | 0.118 | – |
| COc1ccc2c(c1)[C@]1(C[C@H]1c1ccc3c(/C=C/c4ccc(CN5C[C@@H](C)O[C@@H](C)C5)cc4)n[nH]c3c1)C(=O)N2 | 1.32 µM (active) | 0.0295 µM (active) | inactive | inactive | 0.356 (inactive) | -0.0342 | -0.785 | – |
| C/C=C/C/C=C/CCC(=O)[C@H]1O[C@H]1C(N)=O | 11.8 µM (active) | 13.2 µM (active) | inactive | inactive | -0.297 (inactive) | -0.147 | -0.049 | – |
| O=C(NO)C1(CS(=O)(=O)c2ccc(Oc3ccc(Cl)cc3)cc2)CCOCC1 | 16.6 µM (active) | 16.6 µM (active) | – | inactive | 1.18 (inactive) | 0.196 | 0.465 | – |
| Cc1ncc(NC(=O)c2cccc(C(F)(F)F)c2)cc1-c1cnc(OC2CCOCC2)c(N2CCOCC2)c1 | 18.6 µM (active) | 16.6 µM (active) | – | inactive | – | – | – | – |
| COc1ccc(Oc2cc(NCCC(F)(F)F)c3ncc(-c4ccc(C(=O)NC5CC5)c(C)c4)n3n2)c(F)c1F | 0.0235 µM (active) | 0.0148 µM (active) | inactive | inactive | 1.26 (inactive) | 0.0575 | -0.837 | – |
| C=CC(=O)N[C@H]1CN(c2nc(Nc3cn(C)nc3OC)c3ncn(C)c3n2)C[C@@H]1F | 14.8 µM (active) | 20.9 µM (active) | – | inactive | – | – | – | – |
| [O-][n+]1cccc(-c2nc3c(Cl)cccc3cc2[C@@H](Nc2ncnc3cccnc23)C(F)(F)F)c1 | 0.263 µM (active) | 0.468 µM (active) | inactive | inactive | -0.846 (inactive) | 0.42 | 0.695 | – |
| Nc1ncccc1-c1nc2ccc(-c3ccccc3)nc2n1-c1ccc(C2(N)CCC2)cc1 | 0.118 µM (active) | 0.186 µM (active) | 23 µM (active) | 22.7 µM (active) | -0.599 (inactive) | -0.0298 | -0.137 | – |
| COc1ccc(/C=C\c2cc(OC)c(OC)c(OC)c2)cc1O | 0.0105 µM (active) | 0.0093 µM (active) | inactive | inactive | – | -1.52 | -1.81 | 0.0078 µM (active) |
| Nc1nc2cc(-c3ccc4ncc(C(=O)N5CCOCC5)n4c3)ccc2o1 | 8.33 µM (active) | 9.34 µM (active) | – | inactive | 1.25 (inactive) | 0.336 | 0.353 | – |
| CC(C)(C)C[C@H]1N[C@@H](C(=O)NC2CCC(O)CC2)[C@H](c2cccc(Cl)c2F)[C@@]12C(=O)Nc1cc(Cl)ccc12 (some centres undefined) | 1.48 µM (active) | 0.468 µM (active) | inactive | inactive | -0.139 (inactive) | 0.559 | 0.282 | – |
